PME-1 primary – PME-1 inhibitors via competitive probe labeling, primary screen, biochemical, fluorescence polarization, FP-Rh probe, HTS; Protein phosphatase methylesterase 1 (Homo sapiens), Q9Y570; recombinant PME-1; inhibition, % at 5.9 µM; actives 0.53% (n = 320,000); AID 2130, 2009;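 active = inhibition above the campaign mean of all compounds plus 3 SD, cut at about 26% in these data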;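 also: competitive labeling of PME-1 active site by serine hydrolase directed probe; inhibitors block probe labeling so polarization falls and inhibition rises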
Fam108B inh – mouse Fam108B serine hydrolase inhibitors, primary screen, counter-screen for RBBP9 inhibitor project, biochemical, fluorescence polarization; recombinant Fam108B, FP-Rh probe fluorescence polarization; inhibition, % at 9.51 µM; actives 0.33% (n = 300,000);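 active = inhibition above the screen mean inhibition plus 3 SD, computed separately per campaign, cut at about 18% in these data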;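 also: inhibitors lower polarization as less probe binds the enzyme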
LYPLA2 inh – LYPLA2 inhibitors, primary screen, counter-screen for PME1 inhibitor project, biochemical, fluorescence polarization, FP-Rh probe ABPP | inhibition, % at 5.9 µM | actives 0.38% (n = 320,000) | Acyl-protein thioesterase 2 (Homo sapiens), O95372 | recombinant LYPLA2;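 active = inhibition above the screen-wide mean plus 3 SD, limit set per campaign, cut at about 26% in these data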
GSTO1 counter – inhibitors of recombinant GSTO1, primary screen, counter-screen for RBBP9 inhibitor project, biochemical, fluorescence polarization | Glutathione S-transferase omega-1 (Homo sapiens), P78417 | activity-based probe fluorescence polarization | inhibition, % at 5.96 µM | actives 1.1% (n = 300,000) | AID 1974, 2009;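 active = inhibition above the campaign mean inhibition plus 3 SD, cut at about 35% in these data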
Target sequence (P78417 whole entry, looked up): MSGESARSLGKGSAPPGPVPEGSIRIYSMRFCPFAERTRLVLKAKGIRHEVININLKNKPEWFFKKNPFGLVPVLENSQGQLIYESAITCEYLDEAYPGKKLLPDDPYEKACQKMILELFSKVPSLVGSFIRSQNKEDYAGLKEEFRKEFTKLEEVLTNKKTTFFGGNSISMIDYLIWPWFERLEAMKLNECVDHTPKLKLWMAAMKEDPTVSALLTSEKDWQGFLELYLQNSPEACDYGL
LYPLA1 counter – LYPLA1 inhibitors, primary screen, counter-screen for PME1 inhibitor project, biochemical, fluorescence polarization, FP-Rh probe ABPP; recombinant LYPLA1; inhibition, % at 5.9 µM; actives 0.16% (n = 320,000);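 active = inhibition above the mean of all tested compounds plus 3 SD, set per campaign, cut at about 14% in these data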;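 also: inhibitors block serine hydrolase probe labeling of LYPLA1 so polarization falls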
PAD4 inh – human PAD4 inhibitors, primary screen, biochemical, fluorescence polarization, 1536-well format; Protein-arginine deiminase type-4 (Homo sapiens), Q9UM07; recombinant PAD4, RCA probe fluorescence polarization; inhibition, % at 6.36 µM; actives 0.41% (n = 330,000); AID 485272, 2010;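 active = percent inhibition above a cutoff equal to the mean of all tested compounds plus 3 SD, cut at about 15% in these data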
GSTO1 inh conf – GSTO1 inhibitor hit confirmation, counter-screen for RBBP9 inhibitor project, biochemical, fluorescence polarization, triplicate; inhibition, % at 5.96 µM; recombinant GSTO1, probe fluorescence polarization; shares compounds with GSTO1 counter; AID 2176, 2009; actives 54% (n = 2,400);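 active = inhibition above the primary screen's cutoff, its mean inhibition plus 3 SD, cut at about 35% in these data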;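 also: loss of polarization as inhibitors block binding of rhodamine sulfonate ester activity probe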
Numbers stand for hits; . = inactive; / = not tested or not shown. The list is not random: actives were taken first. Their share in the collection is about 1.8%.

SMILES	PME-1 primary	Fam108B inh	LYPLA2 inh	GSTO1 counter	LYPLA1 counter	PAD4 inh	GSTO1 inh conf
CCC(C)/C=C(C)/C=C/C1=CC2=C(Cl)C(=O)C(C)(OC(C)=O)C(=O)C2=CO1 (configuration not stated)	.	.	.	43	.	.	40
CCN(CC)c1ccc(N=Cc2c(O)n(-c3ccccc3C)c(=O)[nH]c2=O)cc1	.	.	.	.	.	.	/
C[C@]12CC[C@@H]3c4ccc(O)c(O)c4CC[C@H]3[C@@H]1CC[C@@H]2O	.	.	.	61	.	.	.
CC(C)C[C@H]1C(=O)N2CCC[C@H]2[C@]2(O)O[C@](NC(=O)[C@@H]3C=C4c5cccc6[nH]cc(c56)C[C@H]4N(C)C3)(C(C)C)C(=O)N12	.	.	.	51	.	.	.
C[C@]12CCC3C(CC[C@H]4C[C@@H](O)CC[C@]34C)C1C[C@@H](O)C2=O (some centres not stated)	/	/	/	/	/	.	/
Cn1cc(NC(=O)CCl)cn1	.	.	.	80	.	.	89
CC(C)(C)c1ccc(O)c(N=Cc2c(O)ccc3ccccc23)c1	.	.	.	69	.	.	.
CC(C)CCn1c(N)c(C(=O)NCc2cccs2)c2nc3ccccc3nc21	.	.	.	.	.	.	/
O=C1NC(=O)C(Sc2ccccc2[N+](=O)[O-])C(=O)N1	.	.	.	48	.	.	.
CCOc1cc2c(cc1OCC)-n1cccc1C(c1c(O)cccc1OC)NC2 (configuration not stated)	.	.	.	.	.	.	/
Cc1cc(Oc2ccc(C(F)(F)F)cc2[N+](=O)[O-])c2c3c(c(=O)oc2c1)CCCC3	.	.	.	.	.	.	/
CN1CC2([N+](=O)[O-])CC=C(Cl)C([N+](=O)[O-])(C1)C2 (configuration not stated)	.	.	.	.	.	.	/
CC(C)CCNC(=O)c1c(N)n(Cc2ccc3c(c2)OCO3)c2nc3ccccc3nc12	.	.	.	40	.	.	69
CCCNC(=O)c1c(N)n(Cc2ccco2)c2nc3ccccc3nc12	.	.	.	.	.	.	/
C=C(C)Cn1c(=O)n(CC2CS2)c2ccccc21 (configuration not stated)	.	.	.	50	.	.	46
CC(C)OCCCNC(=O)c1c(N)n(CC2CCCO2)c2nc3ccccc3nc12 (configuration not stated)	.	.	.	.	.	.	/
O=[N+]([O-])c1cc(O)c(O)c([N+](=O)[O-])c1	.	.	.	39	.	.	.
C[C@]12CC[C@@H](O)CC1=CCC1C2CC[C@@]2(C)C1C[C@@H](F)[C@@H]2O (some centres not stated)	/	/	/	/	/	.	/
CC(C)CN(CC(C)C)c1ccc(C=C2C(=O)NC(=S)NC2=O)cc1[N+](=O)[O-]	.	.	.	42	.	.	.
CCCCNC(=O)c1c(N)n(CCCOC)c2nc3ccccc3nc12	.	.	.	51	.	.	.
CC(C)CNC(=O)c1c(N)n(Cc2ccc3c(c2)OCO3)c2nc3ccccc3nc12	.	.	.	62	.	.	.
CC(C)CNC(=O)c1c(N)n(Cc2ccco2)c2nc3ccccc3nc12	.	.	.	42	.	.	.
COc1ccc2c(c1O)-c1c(OC)c(OC)cc3c1[C@H](C2)N(C)CC3	.	.	.	.	.	.	/
CC(=NCCN1CCOCC1)c1c(O)n(Cc2ccccc2)c(=O)[nH]c1=O	.	.	.	.	.	.	/
O=[N+]([O-])c1ccc(O)c([N+](=O)[O-])c1	.	.	.	.	.	.	/
CC(N)Cc1cn(Cc2ccccc2)c2ccccc12 (configuration not stated)	.	.	.	.	.	.	/

Screening data deposited in PubChem BioAssay by The Scripps Research Institute Molecular Screening Center.
